From PubChem BioAssay (EPA / NIEHS) come the findings set out here.

Experiment [1] relates to TTR (gene 7276). Kind of experiment: CCTE_GLTED_hTTR_0.5uM: CCTE's human Transthyretin (hTTR) Inhibition Assay, with 0.5uM TTR, Great Lakes Toxicology and Ecology Division (GLTED) Lab (AID 2284320). The essentials:
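Probe (ANSA) displacement from 0.5 uM human transthyretin was followed by fluorescence (ex 380, em 475) after a 2 h incubation with chemical. Activity was scored as signal loss and fitted positively relative to DMSO.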

Experiment [2] can be described thus: Tanguay_ZF_120hpf_CRAN: Oregon State University Tanguay Lab 120 Hour Post-fertilization zebrafish Assay for Craniofacial Malformation (AID 2284397). The essentials: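 Scoring of craniofacial malformation as a binary endpoint was done at 120 hpf by brightfield microscopy and was not done in dead embryos. Exposure was static, starting at 6 hpf, in dechorionated wild-type embryos held singly at 28C with 0.64% DMSO final.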

Experiment [3] is described as follows: Tanguay_ZF_120hpf_AXIS: Oregon State University Tanguay Lab 120 Hour Post-fertilization zebrafish Assay for Axial Malformation (AID 2284398). The essentials:
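Scoring was binary (present or absent) for body-axis defects, judged by brightfield imaging at 120 hpf in surviving larvae. Exposure was static at 28C from 6 hpf in chorion-free 5D wild-type embryos, with 0.64% DMSO vehicle.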

A short description of experiment [4]: Tanguay_ZF_120hpf_MORT: Oregon State University Tanguay Lab 120 Hour Post-fertilization zebrafish Assay for Mortality (AID 2284399). The gist of the method: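 Mortality, recorded present/absent via brightfield imaging at 24 and 120 hpf, in 5D zebrafish embryos exposed statically from 6 hpf after pronase chorion removal. Exposure at 28C, 0.64% DMSO vehicle, DMSO baseline.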

Experiment [5] in a line: Tanguay_ZF_120hpf_EDEM: Oregon State University Tanguay Lab 120 Hour Post-fertilization zebrafish Assay for Edema Malformation (AID 2284400). The gist of the method:
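Edema recorded as a binary endpoint under brightfield at 120 hpf, excluding embryos that died. Exposure was static, sealed, 28C, from 6 hpf in dechorionated wild-type larvae, final DMSO 0.64%, DMSO as baseline.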

Experiment [6] in a line: Tanguay_ZF_120hpf_BRN: Oregon State University Tanguay Lab 120 Hour Post-fertilization zebrafish Assay for Brain Region Malformation (AID 2284402). The gist of the method:
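Binary brightfield scoring of brain malformation at 120 hpf in 5D wild-type larvae, chorion removed with pronase at 4 hpf. Static exposure began at 6 hpf, 28C, sealed plates, DMSO 0.64% (vol/vol) as vehicle baseline.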

A short description of experiment [7]: Tanguay_ZF_120hpf_TCHR: Oregon State University Tanguay Lab 120 Hour Post-fertilization zebrafish Assay for Touch Responsive (AID 2284403). The essentials: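 Binary touch-response calls are made at 120 hpf in 5D wild-type zebrafish larvae. These larvae were dechorionated with pronase and exposed singly from 6 hpf in sealed, dark plates at 28 °C with 0.64% DMSO final; dead embryos are excluded.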

Experiment [8] is described as follows: Tanguay_ZF_120hpf_ANY: Oregon State University Tanguay Lab 120 Hour Post-fertilization zebrafish Assay for Any Mortality and Malformation (AID 2284404). The gist of the method:
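Dechorionated Tropical 5D wild-type embryos, one per well from 6 hpf, static exposure in sealed, dark plates at 28C until 120 hpf, 0.64% DMSO final. Brightfield scoring of mortality and malformations as binary presence/absence, pooling 13 morphology endpoints.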

Experiment [9] is described as follows: CCTE_Padilla_ZF_Score.Swim_bladder: CCTE's 144 Hour Post-fertilization zebrafish Assay Score for Swim Bladder Malformation, Padilla Lab (AID 2284408). The essentials:
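Swim bladder inflation scored at 6 dpf by two blinded observers under a stereo microscope. Exposure ran from 6–8 hpf in sealed wells of 10% Hanks' at 26C, with rinsing at 5 dpf; DMSO served as baseline.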

Experiment [10] is described as follows: CCTE_Padilla_ZF_Score.Position: CCTE's 144 Hour Post-fertilization zebrafish Assay Score for Position, Padilla Lab (AID 2284409). The essentials: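 Wild-type zebrafish embryos (with chorions) exposed singly from 6–8 hpf in sealed wells of Hanks' solution at 26C, rinsed at 5 dpf. At 6 dpf, blinded assessors scored abnormal water-column position by brightfield stereomicroscopy, relative to DMSO.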

A short description of experiment [11]: CCTE_Padilla_ZF_Score.Living: CCTE's 144 Hour Post-fertilization zebrafish Assay Score for Viability, Padilla Lab (AID 2284410).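 Further: larval death at 6 dpf judged by absent heartbeat or coagulation.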 The gist of the method:
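Mortality at 6 dpf, judged as absent heartbeat or coagulation by two blinded observers, after sealed static exposure beginning at 6–8 hpf at 26C. Larvae were rinsed free of chemical at 5 dpf, and activity was fitted relative to DMSO.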

Experiment [12] is described as follows: CCTE_Padilla_ZF_Score.General: CCTE's 144 Hour Post-fertilization zebrafish Assay Score for General Malformation, Padilla Lab (AID 2284411). The essentials: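 Malformation, death and hatching were scored at 6 dpf by two blinded observers under a stereo microscope. Embryos were dosed singly from 6-8 hpf in sealed plates of 10% Hanks' at 26C and rinsed on 5 dpf; DMSO baseline.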

Experiment [13] is described as follows: CCTE_Mundy_HCI_iCellGluta_NOG_NeuronCount: CCTE's Neurite Outgrowth Assay in iCellGluta cells for Neuron Count, Mundy Lab (AID 2284340; active means hit-call score of the fitted dose curve at least 0.9, where 1 is the maximum;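 further: cells fixed about 48 h after compound addition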). The essentials: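 Neuron count read by automated high-content imaging of Hoechst 33342 and betaIII-tubulin/Alexa Fluor-488 labelling in human iPSC glutamatergic neurons. Activity fitted relative to DMSO.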
A short description of experiment [14]: CCTE_Deisenroth_5AR_NBTE_donor: CCTE's 5alpha-reductase NanoBRET Target Engagement Assay […], Deisenroth Lab (AID 2284319). To be noted: actives raise or lower the signal. The gist of the method:
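SRD5A2-NanoLuc, HEK293T, 20 h expression. Chemical 10 nM - 29.9 uM, 8 conc, duplicate; 3 h preincubation + 2 h testosterone tracer. Nano-Glo substrate plus extracellular NanoLuc inhibitor; donor lum 460 nm. DMSO baseline, bidirectional fit.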
In general terms: In BRET a luciferase serves as donor, and the signal depends on an acceptor being close.

Experiment [15] concerns SRD5A2 (gene 6716). The experiment in a line: CCTE_Deisenroth_5AR_NBTE_ratio: CCTE's 5alpha-reductase NanoBRET Target Engagement Assay - Ratio, Deisenroth Lab (AID 2284322). Particulars: actives raise or lower the signal. The gist of the method:
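SRD5A2-NanoLuc HEK293T; cmpd 10 nM-29.9 uM, 3 h preinc + testosterone tracer 2 h; NanoBRET ratio 650/460; bidirectional fit vs DMSO.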

Experiment [16] is described as follows: CCTE_Padilla_ZF_Score.Craniofacial: CCTE's 144 Hour Post-fertilization zebrafish Assay Score for Craniofacial Malformation, Padilla Lab (AID 2284405). The essentials:
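Craniofacial defects were scored at 6 dpf by two blinded observers using stereomicroscopy. Exposure of wild-type embryos began at 6–8 hpf in sealed wells of 10% Hanks' solution at 26C, with chemical removed by rinsing at 5 dpf.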

Experiment [17] in a line: CCTE_Padilla_ZF_Score.Edema: CCTE's 144 Hour Post-fertilization zebrafish Assay Score for Edema Malformation, Padilla Lab (AID 2284406). The gist of the method:
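Edema scored at 6 dpf by two blinded observers under a stereo microscope, in single outbred wild-type larvae exposed from 6-8 hpf in sealed wells (Hanks', 26C, 14:10 h light) and chemical-free after a 5 dpf rinse.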

The nature of experiment [18]: CCTE_Deisenroth_5AR_NBTE_acceptor: CCTE's 5alpha-reductase NanoBRET Target Engagement Assay - Autofluorescence Screen, Deisenroth Lab (AID 2284321).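 Further: compound fluorescence in the acceptor channel under 460 nm excitation flags autofluorescence artifacts.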 Particulars: actives raise or lower the signal. The gist of the method:
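Acceptor-channel fluorescence flags artifacts, with excitation fixed at 460 nm. Nominal 100 uM chemical samples were read in triplicate runs, and signal changes were fitted in both directions relative to DMSO.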

Experiment [19] deals with SERPINA7 (gene 6906). Kind of experiment: CCTE_GLTED_hTBG: CCTE's human Thyroxine-binding Globulin (TBG) Inhibition Assay, Great Lakes Toxicology and Ecology Division (GLTED) Lab (AID 2284343; active means hit-call score of the fitted dose curve at least 0.9, where 1 is the maximum;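 further: active chemicals lower fluorescence versus DMSO baseline by displacing probe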). The gist of the method:
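Fluorescence (ex 380/em 475) reports ANSA displaced from human TBG after a 2 h incubation with test chemical, without cells. Loss of signal indicates displacement, with DMSO serving as baseline.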

Results filed as inconclusive are left out. Activity calls are given as the source filed them. How the source made its calls, unless noted: active means hit-call score of the fitted dose curve at least 0.9, where 1 is the maximum; inactive means score below 0.9.

As usually defined, the AC50 is the concentration giving half of the maximal activity seen. Regarding `O=S(=O)(Cl)C(F)(F)C(F)(F)C(F)(F)C(F)(F)C(F)(F)C(F)(F)C(F)(F)C(F)(F)F`, the AC50 in experiment [1] is 0.234 µM (active); in [9], 12.1 µM (active); in [10], 81.7 µM (active); in experiment [11] it was 88.8 µM (active). Also, the result in experiment [2], in [3], in [4], in experiment [5], in experiment [6] and in experiment [7] was inactive. The molecule was classed as inactive in [8] and in experiment [12].
For `O=C(O)C(F)(F)C(F)(F)C(F)(F)OC(F)(C(F)(F)F)C(F)(F)F`, in experiment [1], the AC50 was 0.321 µM (active). The molecule was classed as inactive in experiment [13], in experiment [2], in experiment [3], in experiment [4], in experiment [5] and in experiment [6]. Also, the call in experiment [7], in [8], in experiment [9], in [10], in [11] and in experiment [12] was inactive.
Turning to `CCCCCCCCCCCCCC[P+](CCCC)(CCCC)CCCC`, the AC50 is 13.1 µM (active) in experiment [14] and 22.9 µM (active) in experiment [15].
For the molecule `C=CC(=O)OCC(F)(F)C(F)(F)C(F)(F)COC(=O)C=C`, the AC50 was 0.424 µM (active) in [1]; 18.6 µM (active) in experiment [2]; 16.3 µM (active) in experiment [4]; 20.9 µM (active) in experiment [5]; 4.29 µM (active) in experiment [6]; 5.92 µM (active) in experiment [8]. In addition, the AC50 in experiment [11] is 10 µM (active). Further, the molecule was classed as inactive in experiment [13], in experiment [3], in experiment [7], in [9], in experiment [10] and in experiment [12].
Turning to `OCC(F)(F)C(F)(F)C(F)(F)C(F)(F)C(F)(F)C(F)(F)CO`, the AC50 was 11.2 µM (active) in experiment [1]; 80.4 µM (active) in [16]; 62.9 µM (active) in experiment [17]; 11.6 µM (active) in experiment [9]; 47.7 µM (active) in [12]. Moreover, the call in [2], in [3], in [4], in experiment [5], in experiment [6] and in experiment [7] was inactive. Besides, the call in experiment [8], in experiment [10] and in experiment [11] was inactive.
In the case of `NS(=O)(=O)C(F)(F)C(F)(F)C(F)(F)C(F)(F)C(F)(F)C(F)(F)F`, the AC50 in experiment [1] is 0.329 µM (active); in experiment [4] it was 11.1 µM (active); in experiment [8], 10.6 µM (active); in [9] it was 2.66 µM (active); in experiment [10] it was 2.51 µM (active); in experiment [11] it was 4.62 µM (active). Also, the half-maximal activity concentration (AC50) in [12] is 2.27 µM (active). Moreover, the result in [2], in [3], in experiment [5], in experiment [6] and in experiment [7] was inactive.
As to `C=CC(=O)OCCC(F)(F)C(F)(F)C(F)(F)C(F)(F)F`, the molecule was called inactive in experiment [1], in experiment [2], in experiment [3], in [4], in experiment [5] and in experiment [6]. Moreover, the result in [7], in experiment [8] and in experiment [10] was inactive. In addition, the values for the AC50 in [9], in [11] and in [12] were 88.3 µM (active), 20.9 µM (active) and 76.7 µM (active), respectively.
Take `CCN=C1C=CC(=C(c2ccc(N(CC)CC)cc2)c2ccc(N(CC)CC)cc2)c2ccccc21`: the AC50 was 6.95 µM (active) in experiment [14], 2.24 µM (active) in experiment [18], 0.166 µM (active) in experiment [15] and 4.51 µM (active) in [19].
As to `CCCCCCCCCc1ccc(OCCO)cc1`, the AC50 in experiment [14] is 40.3 µM (active); in experiment [18], 19.1 µM (active); in [15], 88.8 µM (active); in experiment [19] it was 50 µM (active).
In the case of `CNS(=O)(=O)C(F)(F)C(F)(F)C(F)(F)C(F)(F)C(F)(F)C(F)(F)C(F)(F)C(F)(F)F`, the AC50 in experiment [1] was 1.34 µM (active); in [4] it was 56.9 µM (active); in experiment [5], 47.8 µM (active); in experiment [8], 55.5 µM (active); in experiment [9] it was 0.606 µM (active); in experiment [12], 0.737 µM (active). Further, the result in experiment [2], in experiment [3], in experiment [6], in experiment [7], in experiment [10] and in experiment [11] was inactive.
Turning to `O=C1C=CC(=O)N1c1ccccc1`, the AC50 in experiment [14] was 50 µM (active); in experiment [18], 50 µM (active); in experiment [15], 22.3 µM (active).
For the molecule `C=CC(=O)OCC(F)(F)C(F)(F)C(F)(F)C(F)(F)C(F)(F)C(F)(F)C(F)(F)C(F)F`, the AC50 in experiment [1] is 1.84 µM (active); in [9] it was 102 µM (active). Also, the molecule was called inactive in experiment [2], in experiment [3], in experiment [4], in experiment [5], in experiment [6] and in [7]. The molecule was classed as inactive in [8], in experiment [10], in experiment [11] and in experiment [12].
As for `CCCCCCCCCCCCC[N+](C)(C)Cc1ccccc1`, the AC50 in experiment [14] was 18.2 µM (active); in experiment [18], 17.2 µM (active); in experiment [15], 68.9 µM (active).
`NC(=O)C(F)(F)C(F)(F)C(F)(F)C(F)(F)C(F)(F)C(F)(F)C(F)(F)F`: the results for the AC50 in experiment [1], in experiment [4] and in experiment [8] were 5.65 µM (active), 41.3 µM (active) and 43.4 µM (active), respectively. The outcome in experiment [13], in [2], in experiment [3], in [5], in [6] and in experiment [7] was inactive. For the same molecule, the outcome in experiment [9], in experiment [10], in experiment [11] and in [12] was inactive.
